Test results reported in PubChem BioAssay (NCI).
This is part of a sample that, as a whole, favours compounds with a hit. Of some 83,000 tested, about 20% had one in any assay.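 Growth was measured after 48 h exposure to one concentration of compound in 96-well plates. Values under 10 count as active.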 Activity calls are given as the source filed them.

Experiments:
Experiment in all cases: NCI-60 one-dose screen, 48 h (100 = growth as untreated, 0 = no growth, -100 = all killed)
Conditions in all cases: 10 µM unless noted
HCT-15 colon = system: HCT-15 colon
HT29 colon = system: HT29 colon
SNB-75 CNS = system: SNB-75 CNS
SNB-19 CNS = system: SNB-19 CNS
U251 CNS = system: U251 CNS
PC-3 prostate = system: PC-3 prostate
SK-MEL-5 melanoma = system: SK-MEL-5 melanoma
UACC-62 melanoma = system: UACC-62 melanoma
LOX IMVI melanoma = system: LOX IMVI melanoma
SK-MEL-28 melanoma = system: SK-MEL-28 melanoma
SN12C renal = system: SN12C renal
UO-31 renal = system: UO-31 renal
TK-10 renal = system: TK-10 renal
ACHN renal = system: ACHN renal
CAKI-1 renal = system: CAKI-1 renal
A498 renal = system: A498 renal
CCRF-CEM leukemia = system: CCRF-CEM leukemia
MOLT-4 leukemia = system: MOLT-4 leukemia
SK-MEL-2 melanoma = system: SK-MEL-2 melanoma
EKVX NSCLC = system: EKVX NSCLC

Measured: growth

COc1ccc(C(=O)/C=C/c2c(Cl)c3c(c(OC)c2Cl)OCC(=O)N3)cc1
active: HT29 colon 7.82% | LOX IMVI melanoma -36.1% | CCRF-CEM leukemia 5.04% | MOLT-4 leukemia 0.538%
inactive: HCT-15 colon 20.1% | SNB-75 CNS 37% | SNB-19 CNS 59.6% | U251 CNS 17% | PC-3 prostate 52.1% | SK-MEL-5 melanoma 21.2% | UACC-62 melanoma 46.7% | SK-MEL-28 melanoma 48.2% | SN12C renal 27.8% | UO-31 renal 56.7% | TK-10 renal 57.3% | ACHN renal 41.8% | CAKI-1 renal 20.2% | A498 renal 83.5%

O=c1[nH]c(-c2ccccn2)nc2sc3c(c12)CCCCC3
active: LOX IMVI melanoma 8.61%
inactive: HCT-15 colon 34.3% | HT29 colon 36.9% | SNB-75 CNS 80.9% | SNB-19 CNS 46.1% | U251 CNS 17.1% | PC-3 prostate 44.2% | SK-MEL-5 melanoma 44.5% | UACC-62 melanoma 20.2% | SK-MEL-28 melanoma 45.2% | SK-MEL-2 melanoma 74.4% | EKVX NSCLC 32.8% | SN12C renal 51.2% | UO-31 renal 32.6% | TK-10 renal 49.5% | ACHN renal 36.2% | CAKI-1 renal 38.5% | CCRF-CEM leukemia 26.7% | MOLT-4 leukemia 32.1%

Oc1c(Cl)cc(Cl)cc1CNc1nccnn1
inactive: HCT-15 colon 101% | HT29 colon 105% | SNB-75 CNS 78.1% | SNB-19 CNS 95.8% | U251 CNS 102% | PC-3 prostate 94.8% | SK-MEL-5 melanoma 102% | UACC-62 melanoma 93.9% | LOX IMVI melanoma 99.4% | SK-MEL-28 melanoma 106% | SK-MEL-2 melanoma 115% | EKVX NSCLC 94.4% | SN12C renal 90.4% | UO-31 renal 93.5% | TK-10 renal 113% | ACHN renal 99.8% | A498 renal 88.7% | CCRF-CEM leukemia 111% | MOLT-4 leukemia 101%

COc1ccc(C(=O)/C=C/c2c[n+](=O)c3ccc(F)cc3n2[O-])cc1
inactive: HCT-15 colon 101% | HT29 colon 106% | SNB-75 CNS 106% | SNB-19 CNS 103% | U251 CNS 95.1% | PC-3 prostate 104% | SK-MEL-5 melanoma 111% | UACC-62 melanoma 92.1% | LOX IMVI melanoma 94.2% | SK-MEL-28 melanoma 111% | SK-MEL-2 melanoma 112% | EKVX NSCLC 92% | SN12C renal 96.2% | UO-31 renal 87.8% | TK-10 renal 106% | ACHN renal 102% | A498 renal 109% | CCRF-CEM leukemia 95.9% | MOLT-4 leukemia 107%

COc1cc(-c2c3c(nc4c2c(C)nn4-c2ccccc2)-c2ccccc2C(=O)C3=O)cc(OC)c1OC
inactive: HCT-15 colon 85.6% | HT29 colon 44.7% | SNB-75 CNS 138% | SNB-19 CNS 101% | U251 CNS 86.7% | PC-3 prostate 53.1% | SK-MEL-5 melanoma 70.5% | UACC-62 melanoma 86.7% | LOX IMVI melanoma 35.7% | SK-MEL-28 melanoma 95% | SK-MEL-2 melanoma 72.3% | EKVX NSCLC 98.3% | SN12C renal 90.5% | UO-31 renal 73.1% | ACHN renal 82.3% | CAKI-1 renal 74.4% | A498 renal 83.7% | CCRF-CEM leukemia 54.4% | MOLT-4 leukemia 52.5%

COc1cc(-c2cc(-c3nc4ccc(Cl)cc4[nH]3)[nH]n2)cc(OC)c1OC
inactive: HCT-15 colon 51.9% | HT29 colon 71.7% | SNB-75 CNS 68.4% | SNB-19 CNS 85% | U251 CNS 69.7% | PC-3 prostate 26.1% | UACC-62 melanoma 37.1% | LOX IMVI melanoma 34% | SK-MEL-28 melanoma 60.1% | SK-MEL-2 melanoma 55.8% | SN12C renal 68.3% | UO-31 renal 20.6% | TK-10 renal 67.1% | ACHN renal 51.9% | CAKI-1 renal 35.1% | A498 renal 39.2%
active: SK-MEL-5 melanoma -5.65% | CCRF-CEM leukemia 7.12% | MOLT-4 leukemia 4.79%

CN(C)c1ccc(C2Nc3ccccc3-n3cccc32)cc1 (centres undefined)
inactive: HCT-15 colon 89.7% | HT29 colon 99.9% | SNB-75 CNS 107% | SNB-19 CNS 94.7% | U251 CNS 95.6% | PC-3 prostate 66.4% | SK-MEL-5 melanoma 93.2% | UACC-62 melanoma 79% | LOX IMVI melanoma 103% | SK-MEL-28 melanoma 107% | SK-MEL-2 melanoma 118% | EKVX NSCLC 87.8% | UO-31 renal 64.2% | TK-10 renal 55.7% | ACHN renal 86.6% | A498 renal 113% | CCRF-CEM leukemia 109% | MOLT-4 leukemia 104%

O=C(CCCN1CCOCC1)Nc1ccc(Cn2nnc3c2C(=O)c2nnn(Cc4ccc(NC(=O)CCCN5CCOCC5)cc4)c2C3=O)cc1
active: HT29 colon 1.66% | SNB-75 CNS -87.9% | LOX IMVI melanoma -5.71% | SN12C renal -40.7% | CCRF-CEM leukemia -3.08% | MOLT-4 leukemia -21.5%
inactive: HCT-15 colon 95.8% | SNB-19 CNS 59.5% | U251 CNS 18.2% | PC-3 prostate 55.5% | SK-MEL-5 melanoma 17.1% | UACC-62 melanoma 51.5% | SK-MEL-28 melanoma 37.3% | UO-31 renal 103% | TK-10 renal 116% | ACHN renal 97.9% | CAKI-1 renal 88.6% | A498 renal 102%
